# Source: PubChem (National Center for Advancing Translational Sciences (NCATS))
# Rows were chosen to be rich in hits. Some 2.8% of all compounds tested hit in one or more screens of this group.
# BRCA1 expr act: activators of BRCA1 expression; 1.1% of 380,000 active; MCF7-BRCA1-FFLuc reporter, luminescence, 48 h; response scale: scaled: vehicle 0%, 10 µM genistein 100%; Potency, µM (top dose mostly 46.1 µM), for the others: top-dose activation, usual class: activators; note: nearly all actives have a fitted effect of over 80% in size
#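 Using MCF7 cells harboring a BRCA1 firefly luciferase reporter, plated 2 h before compound pinning, the screen measured luminescence after 48 h incubation. Responses were normalized to DMSO and 10 microM genistein, then fitted for concentration-effect.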
# HEK293 tox: cytotoxic in the GLP-1 receptor inverse agonist counter-screen; HEK293 cAMP-luciferase reporter cells, luminescence, 24 h; Potency, µM (highest dose often 38.3 µM), for inactives: at the highest dose activity change, negative = inhibition, hits mostly inhibitors; 0.13% of 410,000 active;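 note: loss of luciferase light is scored as toxicity; % is set by controls: 0 for no effect and ±100 for the full control effect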
#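 To flag toxic compounds, the library was rerun on cells for 24 hr at 37 deg C and 5% CO2. Viability-linked luminescence was captured 12 min after adding luciferase detection reagent.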
# GLP-1R inv ag: GLP-1 receptor (human) inverse agonism; HEK293 GLP-1R CRE-luciferase, luminescence, 24 h; GLP-1R form is constitutively active; Potency, µM (top dose mostly 38.3 µM), for the others: at the highest dose activity change, negative = inhibition, actives largely listed as inhibitors; 1.6% of 410,000 active; P43220; note: % is set by controls: 0 for no effect and ±100 for the full control effect; nearly all actives have a fitted effect of over 55% in size
# Target sequence (P43220 whole entry, looked up): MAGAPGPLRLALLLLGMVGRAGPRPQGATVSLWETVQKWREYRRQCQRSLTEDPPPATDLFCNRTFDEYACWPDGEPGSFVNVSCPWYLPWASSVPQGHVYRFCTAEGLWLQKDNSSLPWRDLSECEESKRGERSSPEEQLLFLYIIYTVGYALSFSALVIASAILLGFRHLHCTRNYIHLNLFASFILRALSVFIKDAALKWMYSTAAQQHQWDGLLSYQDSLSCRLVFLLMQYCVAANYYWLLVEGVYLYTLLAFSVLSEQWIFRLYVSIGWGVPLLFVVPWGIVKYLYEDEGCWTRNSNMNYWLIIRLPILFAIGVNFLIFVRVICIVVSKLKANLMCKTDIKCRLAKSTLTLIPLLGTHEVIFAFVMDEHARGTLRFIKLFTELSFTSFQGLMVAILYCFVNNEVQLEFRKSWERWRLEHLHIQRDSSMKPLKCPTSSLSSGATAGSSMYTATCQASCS
#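 Readout was luciferase luminescence, measured 12 min after detection reagent at room temperature. Beforehand, GLP-1R reporter HEK293 cells had sat 12 h, then received compounds for 24 hr at 37 deg C.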
# GLP-1R agonist: activates the human GLP-1 receptor; Potency, µM (series often up to 45.6 µM), for the others: at the highest dose activation, hits mostly activators; P43220; HEK293 GLP-1R CRE-luciferase, luminescence, 4-6 h; cells express a hypersensitive GLP-1R form; 0.007% of 380,000 active; AID 624172; note: % of control where 0% means no effect
# Mito fusion yeast: inhibitors of mitochondrial division or activators of mitochondrial fusion; Potency, µM (series often up to 46.1 µM), inactives show at the highest dose growth rescue (activation), actives largely listed as activators; S. cerevisiae fusion-defective mutant growth rescue, CellTiterGlo 48 h; 0.23% of 320,000 active; note: % of control where 0% means no effect; nearly all actives have a fitted effect of over 45% in size
#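 Read-out: ATP-based luminescence (CellTiterGlo, 10 min ambient) reporting growth of fusion-defective ts yeast after 48 hours at 37C on glycerol/ethanol YPEG medium in the presence of compound.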
# Starred values were filed as active, the others as inactive; i = inactive; ? = inconclusive; / = no result given; [ ] = remark or other dose. Calls come from the whole dose curve; as a rule, active = well fitted curve in the direction sought with a large enough effect; inconclusive = small, poorly fitted or top-dose-only effect, or another doubt; inactive = no such curve, though single readings can be large; an effect the other way counts as inactive or inconclusive. Potency is the fitted concentration of half-maximal effect.
SMILES,BRCA1 expr act,HEK293 tox,GLP-1R inv ag,GLP-1R agonist,Mito fusion yeast
COc1ccc(CNC(=O)CN(Cc2ccco2)C(=O)CNS(=O)(=O)c2ccc(C)cc2)cc1,-3%,1%,14%,15%,1%
Cc1cc(C)c(N2CCN(S(=O)(=O)N3CCCCCC3)CC2)c(C)c1,-48%,18%,10µM*,-18%,3%
CCCN1C(=O)/C(=C/c2ccc(C)o2)SC1=Nc1ccc(OCC)cc1,9%,0%,24%,3%,0%
Cc1ccc(NS(=O)(=O)c2cc([N+](=O)[O-])ccc2NNC(=S)Nc2cc(C)ccc2C)c(C)c1,-77%,11µM*,?,-20%,2%
COc1ccccc1NC(=O)CN1CCN(CC(=O)Nc2ccc(Cl)c(C(F)(F)F)c2)CC1,-69%,?,4µM*,-1%,-3%
COc1ccc(NC(=S)NNc2ccc([N+](=O)[O-])cc2S(=O)(=O)Nc2ccc(C)cc2C)cc1,-84%,?,?,-1%,3%
CC(C=NNC(=O)C(=O)NN=CC(C)=Cc1ccccc1)=Cc1ccccc1,64%,-1%,0%,10%,/
Cc1cccn2c(=O)c3cc(S(=O)(=O)c4ccc(Br)cc4)c(=N)n(C4CCCCC4)c3nc12,0%,0%,27%,1%,5%
Cc1cccc(N2CCN(C(=O)CCN3C(=S)NC(C)(C)CC3C)CC2)c1C (configuration not stated),-12%,-9%[0.307 µM],2%[0.307 µM],-11%,22%
Cc1cccc(NNC(=S)Nc2c(C)cccc2C)c1,-7%,?,3.2µM*,9%,-47%
COc1ccccc1CCNC(=O)c1nc(-c2cccs2)no1,4µM*,3%,?,22%,16%
O=C(NCC(=O)N1CCCCC1)c1sc2ccccc2c1Cl,4.5µM*,-1%,15%,10%,2%
CCn1cc(C(=O)NCCc2ccc(Cl)cc2)c(=O)c2cc(S(=O)(=O)N3CCCCCC3)ccc21,13%,3%,5%,-2%,/
O=C(Nc1nccs1)Oc1ccccc1,2%,-1%,5%,-9%,2%
CC1(C(=O)NCc2ccccc2)Cc2c(-c3ccccc3)ccnc2O1 (configuration not stated),-41%,-28%,?,-4%,/
O=C(Nc1ccnn1C1CCN(Cc2ccccc2OC(F)F)CC1)c1cccc(F)c1,0%,-4%,?,14%,-7%
O=C(c1cc(S(=O)(=O)N2CCOCC2)ccc1F)N(CCc1ccccc1)Cc1ccccc1,-35%,-3%,10µM*,6%,28%
CCN(CC)CCOc1ccc2nc(N(C)C)sc2c1,0%,77%,?,14%,-3%
COc1cccc2cc(-c3cn4ccc(C)cc4n3)c(=O)oc12,7.1µM*,-2%,18%,0%,/
Cc1ccc2[nH]cc(C(c3ccccc3)c3cccs3)c2c1 (configuration not stated),/,-13%,10µM*,/,/
C[C@H](c1ccccc1)N1C[C@H](COCc2ccccc2)Oc2cc(N3CC[C@H](O)C3)ccc2S1(=O)=O,-24%,-6%,10µM*,4%,/
O=C(NCc1cccs1)Nc1ccc(Cl)cc1,10µM*,-5%,-20%,7%,4%
Nc1n[nH]c(CCCO)n1,-30%,-1%,0%,-5%,3%
CSc1ccccc1NC(=O)CNCCCN1CCOCC1,-9%,i,10%,6%,-3%
COc1cc(/C=N/Nc2ccccc2C(F)(F)F)ccc1O,?,4%,?,11%,2%
SMILES,BRCA1 expr act,HEK293 tox,GLP-1R inv ag,GLP-1R agonist,Mito fusion yeast
Cc1onc(-c2ccccc2Cl)c1C(=O)Nc1nnc(-c2ccc(F)cc2)s1,-11%,-9%,?,-2%,?
Cc1ccc2c(CC(=O)Nc3sccc3C(N)=O)coc2c1,1.3µM*,13%,0%,10%,11%
Cc1cc(N2CCN(C)CC2)ccc1NC(=O)c1ccc(-c2ccc(Cl)cc2)o1,-13%,?,11µM*,12%,16%
CCCCOCCCN1CC(=O)N2[C@@H](Cc3c([nH]c4ccccc34)C2(C)C)C1=O,-37%,8%,?,0%,-1%
Cc1cc(C)cc(C(=O)Nc2nc3ccccc3[nH]2)c1,7.9µM*,?,?,11%,-3%
CCc1ccc2oc(-c3ccc(OC)cc3)cc(=Nc3cccc(C(=O)O)c3)c2c1,-18%,5%,?,-1%,-1%
O=C(NC(=S)Nc1cccc2[nH]ncc12)c1ccccc1,10µM*,-15%,?,0%,6%
Cc1cccc(CNC(=O)c2ccc3nc(Cc4ccccc4F)oc3c2)n1,13µM*,7%,-13%,7%,1%
COc1ccc(NC(=S)NCC(c2ccco2)N2CCCC2)cc1 (configuration not stated),-8%,-2%,1%,9%,-1%
Cc1ccc(CS(=O)Cc2ccc(C(=O)NCc3ccc4c(c3)OCO4)o2)cc1 (configuration not stated),0%,-13%,?,-5%,-1%
COCCCC1CCN(C(=O)c2cc(COc3cc(C)ccc3C)on2)CC1,3.2µM*,1%,?,16%,20%
COC(=O)c1cc(NC(=O)c2cc(-c3ccc(Cl)cc3)oc2C(F)(F)F)ccc1N1CCOCC1,-72%,-43%,?,6%,-12%
CCCCCCCCCC[n+]1cc(Br)cc(Br)c1,-79%,/,/,/,/
CC1(C)Cc2c(sc3[nH]c(=O)n(CC(=O)NCC4CCCO4)c(=O)c23)CO1 (configuration not stated),-7%,-11%,1%,-6%,-3%
O=C(Nc1ccc(F)cc1F)N1CCN(c2ccc(Cl)c(Cl)c2)CC1,/,2%,11µM*,/,/
CN(C(=O)CSc1nnc(-c2ccccc2F)o1)c1ccccc1,11µM*,16%,20%,11%,7%
CN1CCCN(C(c2ccccc2)c2ccc(Cl)cc2)CC1 (configuration not stated),-32%,?,?,21%,-5%
Cn1c(CO)cnc1SCC(=O)c1ccc(Br)cc1,43%,-2%[7.66 µM],-24%[7.66 µM],-3%,0%
COc1cc(NC(=O)CN2C(=O)C(c3ccc(C)cc3)=NC23CCCCC3)cc(OC)c1,/,-16%,10µM*,/,/
Cc1cccc(-n2ccnc2SCC(=O)N2CCCc3ccccc32)c1C,-34%,-22%,11µM*,4%,15%
